Screening data (PubChem)
FH mod: Identification of activators of human fumarate hydratase by quantitative high-throughput screening; FH coupled MDH/diaphorase resazurin fluorescence, 15 min; 0.22% of 54,000 active; Fumarate hydratase, mitochondrial (Homo sapiens), P07954; Potency, µM (titrated, usually from 79.9 µM), usual class: inhibitors; AID 1347055, 2019; also: the screen sought activators but most active calls are inhibition curves; nearly all actives have a fitted effect of over 45% in size
NTMT1 inhibitor: NTMT1 methyltransferase inhibition; Q9BV86; NTMT1 MTase-Glo SAH luminescence, purified enzyme; AID 1645870; 2.5% of 59,000 active; Potency, µM (series often up to 114 µM), hits mostly inhibitors; also: nearly all actives have a fitted effect of over 65% in size
Target sequence (Q9BV86 whole entry, looked up): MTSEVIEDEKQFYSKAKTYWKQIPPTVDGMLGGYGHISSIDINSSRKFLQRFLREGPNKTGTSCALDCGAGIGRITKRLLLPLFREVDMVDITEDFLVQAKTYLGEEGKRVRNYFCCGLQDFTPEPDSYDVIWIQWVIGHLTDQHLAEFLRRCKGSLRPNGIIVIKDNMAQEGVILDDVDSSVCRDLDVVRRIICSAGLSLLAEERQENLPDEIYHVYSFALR
SKOV3 invasion: ovarian cancer metastasis inhibition, 3D TME model. SKOV3ip1-GFP adhesion/invasion on 3D omental model, fluorescence. Potency, µM (series often up to 45.8 µM), usual class: inhibitors. 0.1% of 46,000 active; also: nearly all actives have a fitted effect of over 65% in size
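qHTS, 4-pt dose (0.36-46 umol/L); SKOV3ip1-GFP, 1,200 cells/well, no FBS; primary omental fibroblast/mesothelial co-culture 48 h pre-grown; 2 h RT + 16 h 37 C; PBS wash, 4% PFA; GFP count 488/509 nm.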
GPR32 ag: activates human resolvin D1 receptor GPR32; O75388; CHO-K1 GPR32 beta-arrestin PathHunter luminescence, 90 min; zero percent set by DMSO-only wells; activation, % at 76.9 µM; 2.5% of 48,000 active;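 active = activation of at least 60% and not above a set upper limit, about 1 call in 100 departs from these limits; inconclusive = activation of 40% to 60%, or above that upper limit; inactive = activation under 40%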
Target sequence (O75388 whole entry, looked up): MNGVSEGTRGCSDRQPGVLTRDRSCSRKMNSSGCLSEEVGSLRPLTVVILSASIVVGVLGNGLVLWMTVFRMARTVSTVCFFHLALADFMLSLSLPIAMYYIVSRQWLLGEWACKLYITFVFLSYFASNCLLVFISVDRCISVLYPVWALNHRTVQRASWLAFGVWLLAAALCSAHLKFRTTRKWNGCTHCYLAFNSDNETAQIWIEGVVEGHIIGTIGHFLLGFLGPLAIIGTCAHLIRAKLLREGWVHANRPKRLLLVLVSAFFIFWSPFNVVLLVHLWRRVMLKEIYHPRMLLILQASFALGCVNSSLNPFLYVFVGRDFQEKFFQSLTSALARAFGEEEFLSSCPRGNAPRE
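Using DMSO wells as EC0, agonist-induced signal was taken as chemiluminescence from beta-Gal reconstituted upon beta-arrestin recruitment to GPR32 in CHO-K1 cells after 90 min compound treatment.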
A number is an active result; n = inactive; u = inconclusive; x = no result given; ! = a repeat was not active. This is a sample that favours compounds with a hit; in the whole collection about 3.8% have one here. Unless noted, calls follow the shape of the dose curve; as a rule, active = well fitted curve in the direction sought with a large enough effect; inconclusive = small, poorly fitted or top-dose-only effect, or another doubt; inactive = no such curve, though single readings can be large; an effect the other way counts as inactive or inconclusive.

SMILES | FH mod | NTMT1 inhibitor | SKOV3 invasion | GPR32 ag
Cc1nc(-c2ccc(F)cc2)sc1CCNC(=O)Cc1ccc(F)cc1 | n | n | u | u
O=C(Nc1ccc(C(=O)N2CCCCC2)cc1)c1nsc2ccccc12 | n | 14.1µM | n | n
CC(=O)NCc1c(I)c(NC(C)=O)c(I)c(C(=O)O)c1I | n | u | x | n
CCSc1nn(CC(=O)Nc2cccc(CC)c2)c(N)c1S(=O)(=O)c1ccccc1 | u | n | n | 94
CN(C)CCOc1ccc(-c2nc(-c3ccc4c(c3)CC/C4=N\O)c(-c3ccncc3)[nH]2)cc1 | x | 28µM | x | x
CCC(=O)N1c2ccccc2CC1C(=O)NCCN1CCN(c2ccccc2F)CC1 (stereo not drawn) | n | n | n | n
CSc1cccc(N2C(=O)N(CC(=O)NCc3ccccc3Cl)c3ccccc3S2(=O)=O)c1 | n | n | n | 67
CCC(=C(c1ccc(O)cc1)c1ccc(OCCNC)cc1)c1ccccc1 | n | 24µM | n | x
CCC1CCCCN1CCCNC(=O)c1cc2c(Cl)nc3ccc(C)cc3c2s1 (stereo not drawn) | n | 28µM | u | n
COc1ccc(OC)c(-c2cc(C(=O)Nc3cnn(Cc4ccc(Cl)cc4Cl)c3)no2)c1 | x | x | u | 91
O=C(COc1ccc(Cl)cc1)Nc1sc2c(c1C(=O)Nc1cccc(Cl)c1)CCCC2 | n | 25µM | n | n
Cc1cc(C)cc(NS(=O)(=O)c2ccc3[nH]cc(C(=O)NC4CCCCC4)c(=O)c3c2)c1 | u | n | n | 110
CC(C)Cn1cc(NC(=O)N2CCN(c3cccc(C(F)(F)F)c3)CC2)c2ccccc2c1=O | n | n | n | n
COc1ccc(C)cc1NC(=O)Cn1c(=O)oc2cc(S(=O)(=O)N3CCCCC3)ccc21 | n | u | n | 84
Cc1ccccc1Sc1ccc(/C=C2\SC(=S)NC2=O)cc1[N+](=O)[O-] | 28µM | 25µM | x | x
CCOCCn1ccc2c(OCC(=O)Nc3cc(C)cc(C)c3)cccc2c1=O | n | n | n | n
N#Cc1ccc(-c2cccs2)nc1SCC(=O)Nc1cccc(C(F)(F)F)c1 | n | n | n | 82
CC(=O)Nc1ccc(C)cc1-c1nc2ccccc2n(Cc2cccc(Br)c2)c1=O | n | n | u | n
Cc1n[nH]c(C)c1CCc1nc2c3ccccc3nc(SCC(=O)Nc3ccc(F)cc3)n2n1 | n | n | u | 72
Cc1ccc(CNC(=O)CSc2n[nH]c(-c3ccc(F)cc3)n2)cc1 | n | n | n | n
COc1ccc(S(=O)(=O)Nc2ccc(-c3ccc(N4CCCC4)nn3)cc2)cc1F | x | x | n | n
CCOc1ccc(N2CC(NC(=O)c3cccs3)CC2=O)cc1 (stereo not drawn) | n | n | n | n
O=C(Nc1nnc2n1CCS2)c1ccccc1 | n | n | n | n
COc1ccc(N2CCN(c3oc(/C=C/c4ccccc4OC)nc3C#N)CC2)cc1 | n | 89µM | n | n
Cc1ccc(S(=O)(=O)c2nnn3c2nc(NC(C)C)c2cc(Cl)ccc23)cc1C | n | n | u | n
SMILES | FH mod | NTMT1 inhibitor | SKOV3 invasion | GPR32 ag
CCc1nc(SC)ncc1C(=O)N1CCN(c2cc(C)ccc2C)CC1 | n | 89µM | n | n
COc1ccc(CNc2oc(-c3ccc(COc4ccc(Cl)cc4)o3)nc2C#N)cc1 | u | n | n | n
Cc1cc(Nc2cccc(C(F)(F)F)c2)ncn1 | n | n | n | n
CCOC(=O)N1CCc2c(sc(NCc3sccc3C)c2C(=O)Nc2ccccc2OCC)C1 | n | n | n | 63
Cc1ccc(NC(=O)c2nc(S(=O)(=O)Cc3ccc(F)cc3)ncc2Cl)cc1C | n | n | 11µM | n
CCCN(CCC)C(=O)Cn1c(=O)n(-c2ccc(CC)cc2)c(=O)c2c3c(sc21)CCC3 | n | 89µM | n | n
CCn1cc2nc(SCc3cccc(Cl)c3)n(Cc3ccc(C)cc3)c(=O)c2n1 | u | n | n | n
O=C(NCCCN1CCN(c2ccc(F)cc2)CC1)Nc1ccc(Cl)cc1 | n | n | n | 82.6
Nc1ccc2nc(-c3ccc(O)cc3)sc2c1 | n | 32µM | n | n
CCN(CC)CCCn1c(-c2ccccc2)nc2c(N(CCOC)CCOC)nc(C)nc21 | x | n | x | x
Cc1ccsc1/C=C/C1=NCCCN1C | n | 13µM | x | n
CCc1ccc(CNC(=O)c2c3c(nc4ccccc24)C(=O)N(C2CCCCC2)C3)cc1 | n | n | n | n
COc1ccc(OCC(=O)Nc2ccc(-c3nc4cc(Cl)ccc4o3)cc2)cc1 | n | n | n | n
COc1cccc(NS(=O)(=O)c2ccc3c(c2)N(C)C(=O)CC(=O)N3C)c1 | n | n | n | n
CC1=C(c2ccc(C(C)C)cc2)S(=O)(=O)N=C1N1CCC(C(=O)NCCc2ccco2)CC1 | n | n | n | 64
Cc1ccc(C)c(NC(=O)Cn2cc(C(=O)c3ccco3)c3ccccc32)c1 | n | n | n | n
Cc1ccccc1CN1C(=O)c2ccccc2Sc2ccc(C(=O)O)cc21 | n | n | n | n
COc1ccccc1-c1cc2nc(C)c(CCC(=O)NCc3cccc(Cl)c3)c(C)n2n1 | u | 89µM | n | n
CC(=O)Nc1ccc(NC(=O)c2nc(SCc3ccccc3C)ncc2Cl)cc1 | n | n | n | 65
Cc1ccc(NCc2nc3ccccc3n2CCOc2ccccc2C)cc1 | u | n | n | n
Cc1ccc(/C=C/c2nc3ccccc3n2S(=O)(=O)c2cccc(Cl)c2)cc1 | n | u | n | n
Cc1ccc(NC(=O)Cn2cc(S(=O)(=O)NC(C)C)c(S(=O)(=O)NC(C)C)c2)cc1Cl | u | n | n | 68.9
Cc1ccc(CN2C(=O)C(=O)c3cc(Br)cc(C)c32)cc1 | n | n | 12.6µM | n
Cc1ccccc1NS(=O)(=O)c1ccc2[nH]cc(C(=O)NC(C)c3ccccc3)c(=O)c2c1 (stereo not drawn) | 40µM | n | n | n
COc1ccc(CNC(=O)C2CCCN(c3nnc(C)c4c(C)n(-c5ccc(C)cc5)nc34)C2)cc1 (stereo not drawn) | n | 79µM | n | n
Cc1nc2c3ccccc3nc(NNC(=O)CCC(=O)N3CCN(c4cccc(C(F)(F)F)c4)CC3)n2n1 | n | n | n | n
O=C(/C=C/c1ccccc1Cl)N1CCC(c2nc3ccccc3o2)CC1 | n | n | n | n
CCOC(=O)c1nn(-c2ccc(OC)cc2)c(=O)c2c(N)scc12 | x | 13µM | x | x
